# Test results taken from PubChem BioAssay (Tox21).
# Inconclusive results are not listed. Where a call stands in place of a potency, no number is given. A structure can be active in one record and inactive in another. The source made the active and inactive calls. The call rests on the fitted dose curve; in most records, active means well fitted curve in the direction sought with a large enough effect in the repeat runs; inconclusive means weak or mixed curves; inactive means no such curve, though single readings can be large; an effect the other way counts as inactive or inconclusive.
# Legend:
# [1] = qHTS RealTime-Glo MT Cell Viability Assay in HEK293 cells - 0 hour (AID 1224880); further: top concentration of the series differs between compounds; nearly all actives have a fitted effect of over 45% in size
# Method in brief: (§1)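 Real-time viability in HEK293: signal arises when living cells convert a prosubstrate for NanoLuc in the medium, so luminescence tracks viable cell number. Compound (23 nL, DMSO) added 5 h post-seeding; kinetic reads at 0–40 h, 37 C.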
# [2] = A CellTox Green Cytotoxicity Assay to monitor cytotoxicity in HEK293 cells - 32 hour (AID 1224881); further: nearly all actives have a fitted effect of over 40% in size
# Method in brief: (§2)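 Cells (HEK293, 600/well) and dye reagent are dispensed together. After 5 h at 37 C, 23 nL compound is pinned in. Plates stay at 37 C for 40 h with fluorescence read at 0h, 8h, 16h, 24h, 32h and 40h.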
# [3] = A CellTox Green Cytotoxicity Assay to monitor cytotoxicity in HepG2 cells - 0 hour (AID 1224882); further: nearly all actives have a fitted effect of over 35% in size
# Method in brief: (§3)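 Cells and non-lytic dye reagent are dispensed together (600 HepG2 cells/well) and incubated 5 h before DMSO compound transfer. Kinetic fluorescence is then recorded in the same wells during 40 h at 37 C.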
# [4] = A CellTox Green Cytotoxicity Assay to monitor cytotoxicity in HepG2 cells - 32 hour (AID 1224883); further: nearly all actives have a fitted effect of over 50% in size; further: potency means the concentration at half of the fitted maximal effect
# Method in brief: as §3
# [5] = A CellTox Green Cytotoxicity Assay to monitor cytotoxicity in HEK293 cells - 8 hour (AID 1224884); further: nearly all actives have a fitted effect of over 35% in size
# Method in brief: as §2
# [6] = qHTS RealTime-Glo MT Cell Viability Assay in HepG2 cells - 16 hour (AID 1224885); further: nearly all actives have a fitted effect of over 50% in size
# Method in brief: (§4)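 Tox21 10K library screened in qHTS format on HepG2 cells carrying RealTime-Glo reagents. Compounds were added after a 5 h preincubation, and the luminescent signal from continuous culture was measured repeatedly during 40 h treatment.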
# [7] = qHTS RealTime-Glo MT Cell Viability Assay in HEK293 cells - 24 hour (AID 1224886); further: top concentration of the series differs between compounds; nearly all actives have a fitted effect of over 50% in size
# Method in brief: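 Luminescence generated by NanoLuc from substrate produced by living HEK293 cells served as the viability signal. Each value reflects the reading at its stated time point during continuous 40 h compound exposure at 37 C.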
# [8] = qHTS RealTime-Glo MT Cell Viability Assay in HEK293 cells - 8 hour (AID 1224887); further: top concentration of the series differs between compounds; nearly all actives have a fitted effect of over 50% in size
# Method in brief: as §1
# [9] = A CellTox Green Cytotoxicity Assay to monitor cytotoxicity in HEK293 cells - 16 hour (AID 1224888); further: nearly all actives have a fitted effect of over 35% in size
# Method in brief: as §2
# [10] = qHTS RealTime-Glo MT Cell Viability Assay in HepG2 cells - 0 hour (AID 1224889); further: nearly all actives have a fitted effect of over 50% in size
# Method in brief: as §4
SMILES,Potency [1],Potency [2],Potency [3],Potency [4],Potency [5],Potency [6],Potency [7],Potency [8],Potency [9],Potency [10],"activity change, negative = cytotoxicity [1]",cytotoxicity increase [2],cytotoxicity [3],cytotoxicity increase [4],cytotoxicity increase [5],"activity change, negative = cytotoxic [6]","activity change, negative = cytotoxicity [8]",activity change [9],"activity change, negative = cytotoxicity [10]"
O=C1CCCN1C1CCCCC1,inactive,inactive,inactive,inactive,inactive,inactive,inactive,inactive,inactive,inactive,–,–,–,–,–,–,–,–,–
CC(C)CNCC(C)C,inactive,inactive,inactive,inactive,inactive,inactive,inactive,inactive,inactive,inactive,–,–,–,–,–,–,–,–,–
N=C(N)c1ccc(OCCCOc2ccc(C(=N)N)cc2)cc1,inactive,inactive,inactive,inactive,inactive,inactive,inactive,inactive,inactive,inactive,–,–,–,–,–,–,–,–,–
C=C(C)C(=O)OCCCCCCCC(C)C,inactive,inactive,inactive,inactive,inactive,inactive,inactive,inactive,inactive,inactive,–,–,–,–,–,–,–,–,–
c1ccc(CC2=NCCN2)cc1,inactive,inactive,inactive,inactive,inactive,inactive,inactive,inactive,inactive,inactive,–,–,–,–,–,–,–,–,–
CCCCOCCOCCOCc1cc2c(cc1CCC)OCO2,inactive,inactive,inactive,22.1 µM (active) and inactive,inactive,inactive,inactive,inactive,inactive,inactive,–,–,–,–,–,–,–,–,–
C=C[Si](OC(=C)C)(OC(=C)C)OC(=C)C,inactive,inactive,inactive,inactive,inactive,inactive,inactive,inactive,inactive,inactive,–,–,–,–,–,–,–,–,–
CCn1nc(C(=O)O)c(=O)c2cc3c(cc21)OCO3,inactive,inactive,inactive,inactive,inactive,inactive,inactive,inactive,inactive,inactive,–,–,–,–,–,–,–,–,–
NC(=O)c1ccc([N+](=O)[O-])cc1,inactive,inactive,inactive,inactive,inactive,inactive,inactive,inactive,inactive,inactive,–,–,–,–,–,–,–,–,–
CN1N=C(C(N)=O)CCC1=O,inactive,inactive,inactive,inactive,inactive,inactive,inactive,inactive,inactive,inactive,–,–,–,–,–,–,–,–,–
CCOC(=O)[C@H](CCc1ccccc1)N[C@@H](C)C(=O)N1[C@H](C(=O)O)C[C@@H]2CCC[C@@H]21,inactive,inactive,inactive,inactive,inactive,inactive,inactive,inactive,inactive,inactive,–,–,–,–,–,–,–,–,–
CC/C=C\CCOC(C)=O,inactive,inactive,inactive,inactive,inactive,inactive,inactive,inactive,inactive,inactive,–,–,–,–,–,–,–,–,–
Cc1ccc(C#N)cc1,inactive,inactive,inactive,inactive,inactive,inactive,inactive,inactive,inactive,inactive,–,–,–,–,–,–,–,–,–
OCCCC1CCCCC1,inactive,inactive,inactive,inactive,inactive,inactive,inactive,inactive,inactive,inactive,–,–,–,–,–,–,–,–,–
CC(C)(C)NCCNC(C)(C)C,inactive,inactive,inactive,inactive,inactive,inactive,inactive,inactive,–,inactive,–,–,–,–,–,–,–,–,–
O=Cc1cccc([N+](=O)[O-])c1,inactive,inactive,inactive,inactive,inactive,inactive,–,inactive,inactive,inactive,–,–,–,–,–,–,–,–,–
CCCCCSCCCCC,inactive,inactive,inactive,inactive,inactive,inactive,inactive,inactive,–,inactive,–,–,–,–,–,–,–,–,–
NS(=O)(=O)c1cc(C(=O)NN2C[C@H]3[C@H]4CCC(C4)[C@H]3C2)ccc1Cl,inactive,inactive,inactive,inactive,inactive,inactive,–,inactive,inactive,inactive,–,–,–,–,–,–,–,–,–
CO/N=C(/C(=O)N[C@@H]1C(=O)N2C(C(=O)OCOC(=O)C(C)(C)C)=C(C)CS[C@H]12)c1csc(N)n1,inactive,inactive,inactive,inactive,inactive,inactive,–,inactive,–,inactive,–,–,–,–,–,–,–,–,–
CCOC(=O)c1ccc(C)cc1,inactive,inactive,inactive,inactive,inactive,inactive,–,inactive,–,inactive,–,–,–,–,–,–,–,–,–
N[C@@H](C(=O)N[C@@H]1C(=O)N2C(C(=O)O)=C(Cl)CS[C@H]12)c1ccccc1,–,–,–,–,–,–,–,–,–,–,12.5% [at 6.97 µM] (inactive),-0.855% [at 6.97 µM] (inactive),-11.9% [at 6.97 µM] (inactive),-17.5% [at 6.97 µM] (inactive),0.155% [at 6.97 µM] (inactive),1.78% [at 6.97 µM] (inactive),11.8% [at 6.97 µM] (inactive),"1.42% [at 6.97 µM, stronger effect = higher value] (inactive)",1.57% [at 6.97 µM] (inactive)
